This note sets out measurements from PubChem BioAssay AID1508608 (The Scripps Research Institute Molecular Screening Center, 2020).

Hit rate of the full screen: of about 2,300 compounds, about 20 (0.9%) were called active. The sample as a whole holds a higher share of actives than the screen did. A number with no mark means an inactive call.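 Rule for the calls: active = mean activation across replicates above 26.72%, the hit cutoff set for this confirmation screen; inactive = the rest.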

This assay deals with G-protein coupled receptor 151 (Homo sapiens) (UniProt Q8TDV0). The assay is described as follows: GPR151 activators, triplicate retest, confirmation, cell-based, PathHunter beta-arrestin, luminescence, set 2 (AID 1508608).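 Note: 0% = plate median of compound wells and 100% = EA reagent high control.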 Conditions: GPR151 PathHunter beta-arrestin cells, 90 min, at 11.2 µM, hits give high values, 100% = signal from added EA reagent.
G-protein coupled receptor 151 (Homo sapiens), sequence (Q8TDV0 whole entry, looked up): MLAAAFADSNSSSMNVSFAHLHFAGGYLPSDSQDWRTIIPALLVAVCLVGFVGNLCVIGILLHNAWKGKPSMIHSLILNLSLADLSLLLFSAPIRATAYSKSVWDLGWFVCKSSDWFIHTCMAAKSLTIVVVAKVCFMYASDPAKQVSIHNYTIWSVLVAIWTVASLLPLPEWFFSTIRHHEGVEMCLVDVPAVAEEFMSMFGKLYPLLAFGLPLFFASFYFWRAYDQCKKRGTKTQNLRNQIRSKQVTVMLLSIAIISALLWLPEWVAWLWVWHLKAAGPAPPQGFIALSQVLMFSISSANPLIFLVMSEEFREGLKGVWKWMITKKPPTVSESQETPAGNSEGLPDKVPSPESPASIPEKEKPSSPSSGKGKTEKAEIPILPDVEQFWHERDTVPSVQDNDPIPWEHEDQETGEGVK
`CC1=C(C(=O)NCCN2Cc3ccccc3OC(c3ccccc3F)C2)OCCO1` (stereo unspecified): the activation was 2.76%.

In the case of `COc1ccc(OC)c(S(=O)(=O)NCCc2csc(-c3cccnc3)n2)c1`, the activation is -1.44%.

Regarding `CC(C)CCN1C(=O)C(C)(C)COc2cc(NC(=O)c3ccc4c(c3)OCO4)ccc21`, the activation was -3.7%.

For the compound `CCC1CN(CCNC(=O)c2scc3c2OCCO3)Cc2cc(OC)ccc2O1` (stereo unspecified), the activation was 6.33%.

With `CC[n+]1c(/C=C2\Sc3ccc(C)cc3N2CCO)ccc2ccccc21`, the activation is 31.2% (active).

As for `Nc1nc(NC(=O)c2ccccc2)nn1-c1ccccc1`, the activation was -4.73%.

For `COC(=O)C1(C(F)(F)F)N=C2C=C(C)C=CN2C(c2ccc(C)cc2)=N1` (stereo unspecified), the activation was 3.12%.

Take `Cc1ccc(-c2nnc(SCC(=O)NCc3ccccc3Cl)nc2-c2ccc(C)cc2)cc1`: the activation was -2.15%.

Regarding `CC1CC(C)CN(C(=O)c2ccc(NCc3cccs3)c(S(=O)(=O)Nc3cc(F)ccc3F)c2)C1` (stereo unspecified), the activation was 3.31%.

For the compound `CCc1ccc(C2=CC(c3ccc(OC)c(OC)c3)n3ncnc3N2)cc1` (stereo unspecified), the activation is 0.38%.

Take `CCCOC(=O)CSC1=C(C#N)C(c2ccco2)C(C(=O)Nc2ccc(Cl)cc2)=C(C)N1` (stereo unspecified): the activation was -4.25%.

As to `CCOC(=O)C1=NN=C2C(=O)N(c3ccccc3)C(=O)C12` (stereo unspecified), the activation was 0.79%.

In the case of `COc1ccc2c(c1)N(C)/C(=c1/s/c(=c3/sc4nc5ccccc5n4c3=O)n(C)c1=O)S2`, the activation is 5.91%.

With `CCc1c(C)nc2c(C(=O)NCCc3ccccc3)c[nH]n2c1=O`, the activation is 1.59%.

For `O=C(O)c1c(CNCCCSC2CCCCC2)c2ccccc2n1Cc1ccccc1`, the activation is 3.46%.

As for `COCCCNC(=O)c1csc2c1CCCC2`, the activation was -6.29%.

Regarding `COc1ccc(-c2nc(Nc3ccccc3F)c3ccccc3n2)cc1OC`, the activation was 8.64%.

For the compound `CCc1ccccc1NC(=S)N(CCc1ccc(OC)c(OC)c1)Cc1cccnc1`, the activation is 12%.

Consider `COc1ccc(S(=O)(=O)NC(N)=NCCc2ccccc2OC)cc1`, for which the activation is 0.59%.

For `CC(NC(=O)c1ccco1)c1nnc2n1CCN(Cc1cccc(F)c1)CC2` (stereo unspecified), the activation is 17.5%.

`Cc1cccc(-c2nc3ccccc3c(=O)n2Cc2ccccc2C)c1`: the activation is 1.61%.

For the compound `CC[C@@H](C(=O)C(C)[C@@H](O)[C@H](C)CCc1ccc(C)c(O)c1C(=O)O)C1OC(CC)(C2CC[C@](O)(CC)[C@H](C)O2)C[C@@H]1C` (stereo partly specified), the activation was 83.1% (active).

In the case of `CCOc1ccc(NC(=O)CN2CCN(CC(=O)Nc3ccc(N(C)C)cc3)CC2)cc1`, the activation was -2.91%.

`CCn1c(=S)sc2c(=O)[nH]c(C)nc21`: the activation was -7.13%.

As for `O=C(CSc1nc(-c2ccccc2)cn1-c1ccccc1)Nc1ccccc1Cl`, the activation is 6.36%.

On to `Cc1cc(Nc2ccc(N3CCOCC3)cc2)nc(Nc2ccc(-n3ccnc3)cc2)n1`, for which the activation was 17.5%.

For `Cc1cccc(N(CCCN2C(=O)c3cccc4cccc(c34)C2=O)C(=O)c2cccs2)c1`, the activation is 2.61%.

As for `CC(C(=O)O)n1ncn2cccc2c1=O` (stereo unspecified), the activation is 0.45%.

Regarding `O=C(O)c1ccc(Sc2ccc(Br)cc2)c([N+](=O)[O-])c1`, the activation is -1.52%.

For `CCCc1[nH]n(-c2ccc(F)cc2)c(=O)c1C=Nc1ccc(OCC)cc1`, the activation was -1.39%.

Turning to `CNS(=O)(=O)c1cc(-c2nnc(NCc3nc4ccccc4[nH]3)c3ccccc23)ccc1C`, the activation was 0.28%.

Regarding `Cc1ccc(-n2ncc3c(NCc4ccco4)ncnc32)c(C)c1`, the activation was 2.13%.

For the compound `CC(C)C[C@H]1NC(=O)[C@H]2CN(C(=O)c3cccc(Cl)c3)CCN2C1=O`, the activation was -3.06%.

In the case of `Cc1cccc(C2c3[nH]c4ccccc4c3CCN2C(=O)CCN2CCCCO2)n1` (stereo unspecified), the activation was 2.25%.

With `Cc1cc(Nc2ccc3c(c2)OCO3)nc(Nc2ccc(N3CCOCC3)cc2)n1`, the activation was 12.3%.

As for `N/C(=N\c1nc(=O)c2ccccc2s1)NC(=O)c1cccc(Br)c1`, the activation is 0.6%.

On to `COc1ccc(CCNc2ncnc3c2oc2ccccc23)cc1OC`, for which the activation is 44.3% (active).

For the compound `Cc1ccc([N+](=O)[O-])cc1NC(=O)C1C2/C=C\CCCCC21` (stereo unspecified), the activation is 0.67%.

For `COc1ccc(C(=O)NC(C)c2csc(C)n2)cc1OC1CCN(C(C)=O)CC1` (stereo unspecified), the activation was 1.6%.

`O=C(O)CNC(=O)/C=C/c1ccccc1Cl`: the activation was -5.28%.

As to `CCOC(=O)C1=C(C)N=c2s/c(=C\c3cc([N+](=O)[O-])ccc3N3CCOCC3)c(=O)n2C1c1ccc(OC)c(OC)c1` (stereo unspecified), the activation is 0.23%.
